# Hits are enriched below; roughly 14% of the tested compounds scored in any of these assays.
# Pf growth 48h = Primary qHTS for delayed death inhibitors of the malarial parasite plastid, 48 hour incubation | P. falciparum luciferase growth in erythrocytes, 48 h | 310,000 tested, 5.9% active | Potency, µM (highest dose often 28.7 µM), without a hit: top-dose activity change, negative = inhibition, usual class: inhibitors; further: potency means the concentration at half of the fitted maximal effect
#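 Compounds are pin-transferred into medium, infected erythrocytes (2% hematocrit, 0.1% parasitemia final) are added, and plates sit one parasite generation at 37 C in 5% CO2. Detection reagent is then added and luminescence measured.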
# HCV inh = qHTS Assay for Inhibitors of Hepatitis C Virus (HCV). AID 651820, 2012. 340,000 tested, 3.4% active. Potency, µM (highest dose often 41.8 µM), inactives show at the top dose activity change, negative = inhibition, usual class: inhibitors. Huh7.5.1 HCVcc-Cre infection, luciferase reporter, 44 h; further: potency means the concentration at half of the fitted maximal effect
#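 Whole-lifecycle infectious HCVcc-Cre system; cells 1,000/well, compound then virus (~0.5 moi) added 4 h after plating, 44 h culture. Luciferase read 15 sec following 15 min substrate incubation, room temp.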
# HCMV inh = qHTS Assay for inhibitors of the human cytomegalovirus (HCMV). HFF cells, HCMV-luciferase reporter, 72 h; hits give low values. activity change, negative = inhibition, % at 57.5 µM. 410,000 tested, 4.5% active; in the data active means activity change below about -60%; inconclusive means no clear call, values can overlap the other calls; inactive means above about -39%
#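 Cell-based, HFFs, 1000 cells/well, 16 h 37C; cpds in DMSO + HCMV-luc, MOI 1 PFU/cell; 72 h 37C; OneGlo luminescence after 5 min RT; norm. to buffer vs Salinomycin 10uM.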
# LASV entry inh = qHTS for Inhibitors of binding or entry into cells for Lassa Virus; Lassa virus pseudotype entry inhibition, cell reporter; Potency, µM (series often up to 37.9 µM), without a hit: top-dose activity change, negative = inhibition, most hits filed as inhibitors; 300,000 tested, 1.2% active; AID 540256, 2011; calls by dose curve; tested in HEK293 cells; further: potency means the concentration at half of the fitted maximal effect; nearly all actives have a fitted effect of over 50% in size
# Marburg entry inh = qHTS for inhibitors of binding or entry into cells for Marburg Virus | Marburg virus pseudotyped entry inhibition, cell reporter | Potency, µM (doses to about 37.8 µM), for the others: at the highest dose activity change, negative = inhibition, actives largely listed as inhibitors | 300,000 tested, 1.8% active | AID 540276, 2011; calls by dose curve; tested in HEK293 cells; further: potency means the concentration at half of the fitted maximal effect
# Pf growth 96h = Primary qHTS for delayed death inhibitors of the malarial parasite plastid, 96 hour incubation; AID 504834, 2011; P. falciparum luciferase reporter growth, 96 h; 320,000 tested, 6.9% active; Potency, µM (top dose mostly 28.7 µM), for inactives: top-dose activity change, negative = inhibition, actives largely listed as inhibitors; further: potency means the concentration at half of the fitted maximal effect
#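 P. falciparum expressing integrated firefly luciferase grown in erythrocytes (2% hematocrit, 0.05% parasitemia final) with compounds for 96 hours at 37 C, 5% CO2. Growth inhibition read as loss of luminescence after adding luciferase detection reagent.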
# Numbers without * were called inactive; ? = inconclusive; / = no result shown; [ ] = remark or other dose. Unless noted, the call rests on the fitted dose curve; in most records, active means well fitted inhibition curve with a large enough effect; inconclusive means small, poorly fitted or top-dose-only effect, or another doubt; inactive means no such curve, though single readings can be large or run the other way. On the % scale 0 is the no-effect control and ±100 the full control effect.
SMILES,Pf growth 48h,HCV inh,HCMV inh,LASV entry inh,Marburg entry inh,Pf growth 96h
Cc1ccccc1Cn1c(=O)n(CCC(=O)NCc2ccco2)c(=O)c2sccc21,/,/,?,-2%[46.1 µM],0%[46.1 µM],/
COc1ccccc1NC(=O)N1CCCC(C(=O)Nc2cccc(C)c2C)C1 (stereo not drawn),0%,-4%,10,-13%,9%,8.3µM*
CCC(=O)N1CCN(c2ccc(Cl)cc2NC(=O)c2ccc([N+](=O)[O-])o2)CC1,?,-9%,?,-23%[46.1 µM],?,10µM*
COc1ccccc1N1CCN(C2CCCN(Cc3ccccc3OCCO)C2)CC1 (stereo not drawn),?,2%,40,11%[46.1 µM],?,1.7µM*
COc1ccc(NC(=S)NC(=O)c2ccc3c(c2)OCCO3)cc1,/,-6%,-22,-8%,?,/
O=[N+]([O-])c1cc2c(cc1/C=N/Nc1nc(Nc3ccccc3)nc(N3CCCCC3)n1)OCO2,4.7µM*,?,-75*,1%,-26%,2.9µM*
CC1CN(C=O)CC(C)N1CCN1C(C)CN(C=O)CC1C (stereo not drawn),/,24%,-8,?,17%,/
Cc1sc2nc3c4ccccc4c(NCc4ccco4)nn3c(=O)c2c1C,59%,-6%,195,?,12%,5.9µM*
COc1ccc(N(CC(=O)N2c3ccccc3CC2C)S(=O)(=O)c2c(C)noc2C)cc1 (stereo not drawn),12µM*,-8%,8,-10%,-13%,-21%
Fc1ccc(NC(=S)NCCc2ccccn2)cc1,26%,-4%,?,11%,5%[46.1 µM],-14%
COC(=O)c1ccc(/C=C/c2c(-c3ccsc3)oc3ccc(N4CCOCC4)cc23)cc1,?,12%,-14,/,/,13µM*
COc1cc2oc(=O)c(CC(=O)NCCc3ccccc3)c(C)c2cc1Cl,/,/,-6,14%[46.1 µM],5%[46.1 µM],/
CN(C)c1ccc(/C=c2\sc3n(c2=O)CCCN=3)cc1,43%,?,-36,2µM*,?,-4%[5.75 µM]
CCOC(=O)c1sc(=S)n(-c2ccccc2)c1SC,12µM*,?,15,1%,5%,13µM*
Cc1cccc(-c2nc3c4ccccc4nc(N4CCN(c5cc(C)ccc5C)CC4)n3n2)c1,/,/,130,/,3%[46.1 µM],/
Nc1nc2ccc(Cl)cc2cc1C(=O)NCCCN1CCOCC1,/,/,13,/,/,/
CC1=C(C(=O)OCc2ccccc2)C(c2ccc(Br)cc2)NC(=O)N1CCCCCC(=O)O (stereo not drawn),/,15%,41,/,/,/
CCOC(=O)Cn1c(=O)n(C2CCCCC2)c2nc(-c3ccccc3Cl)nc(C(N)=O)c21,/,/,-20,-4%[46.1 µM],/,/
COc1ccc(C2=NCC(C)n3nc4cc(C(F)(F)F)ccc4c32)cc1 (stereo not drawn),/,/,87,/,/,/
COc1ccc(C2C(O)C(c3c[nH]c4ccccc34)=NN2C(=O)CCl)cc1 (stereo not drawn),2.9µM*,0.56µM*,-104*,?,3.2µM*,?
Cc1ccc2cc(CN(Cc3ccco3)C(=O)C3CCCCC3)c(=O)[nH]c2c1C,?,1%,-20,0%,1%,6%
COc1ccc(Cn2c(C(=O)O)c(CNCc3cccs3)c3ccc(C)cc32)cc1,/,/,-66*,?,/,/
Cc1ccccc1OCC(=O)Nc1nnc(S(=O)(=O)N(C)c2ccccc2)s1,/,/,14,5%[46.1 µM],/,/
CCn1cc(C(=O)O)c(=O)c2cnc(N3CCN(C(=S)NC(=O)c4ccccc4)CC3)nc21,49%,-2%,-15,-1%[46.1 µM],5%[46.1 µM],?
O=C(Nc1nnc(CCS(=O)(=O)c2ccc3ccccc3c2)s1)c1cccs1,15%,?,-1,0%,-10%,17%
SMILES,Pf growth 48h,HCV inh,HCMV inh,LASV entry inh,Marburg entry inh,Pf growth 96h
Cc1ccc(C)c(CN2C(=O)C3CCCN3c3ccc(S(=O)(=O)N4CCOCC4)cc32)c1 (stereo not drawn),1µM*,/,/,/,-4%,?
COc1ccc(S(=O)(=O)Nc2cccc(S(=O)(=O)N(C)C)c2)cc1[N+](=O)[O-],/,16%,-19,/,/,/
CCOc1ccccc1NC(=O)c1ccc2c(c1)CCCN2S(C)(=O)=O,/,/,-15,?,26%[46.1 µM],/
CCN(CC)C(=O)CSc1ncnc2sc(-c3ccccc3)cc12,64%,13µM*,-38,-1%,?,/
CCC(C)(c1nnnn1-c1c(C)cccc1C)N(N=O)c1cccc(C(F)(F)F)c1 (stereo not drawn),12µM*,0%,-36,?,?,?
Cc1c(C2=CCN(S(=O)(=O)c3cccc(Cl)c3)CC2)c2ccccc2n1CC(=O)N1CCCC1,/,/,-35,-1%[46.1 µM],20%[46.1 µM],/
CCOc1ccc(-c2cc(C(=O)NCCCn3ccnc3)c3cc(Br)ccc3n2)cc1,1.7µM*,10µM*,-77*,?,?,?
O=C(NO)c1ccc(OC(F)F)cc1,10µM*,-16%,108,0%,-6%,?
CC/C(=N\Nc1ccnc2cc(Cl)ccc12)c1ccc(O)cc1,1.7µM*,?,20,?,?,1.3µM*
Fc1ccccc1NC(=S)N1CCN(c2ccccn2)CC1,27%,19%,-10,-14%,-4%,-6%
CN(Cc1cn(C)c2ccccc12)C(=S)Nc1cc(F)cc(F)c1,12µM*,-11%,-2,?,-1%,-11%
Cc1c(Cl)cccc1NC(=S)NCCc1ccc(F)cc1,?,10%,?,-18%,7%,13µM*
Cc1ccccc1N=C1NC(=O)/C(=C/c2cccn2C)S1,?,-15%,18,/,/,-17%
OCC[C@H]1C[C@@H](O)[C@H](O)[C@]2(CCc3ccccc3CO2)O1,8%,-3%,-10,/,/,38%
CCOc1ccc(-n2c(SCc3cc(=O)oc4cc(C)c(C(C)C)cc34)nnc2-c2cccnc2)cc1,?,?,-80*,-5%,-21%,?

# High-throughput results from PubChem BioAssay.
